PLAP act – activates human placental alkaline phosphatase | purified PLAP enzyme, luminescent substrate read-out; stronger effect = higher value | hit rate 1.2% among 96,000 | AID 696 | activation fold at 20 µM | P05187; in the data active = activation fold above about 2
CYP2C9 inh – blocks human cytochrome P450 2C9 | inhibition, % at 5 µM | P11712 | CYP2C9 Supersomes, luciferin-H conversion, luminescence | hit rate 20% among 96,000;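 active = blocking of liver enzyme CYP2C9 beyond about 50% at 5 µM, limit read from the data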
CYP2C9 activ – CYP2C9 (human) activation; hit rate 1.4% among 96,000; P11712; AID 1024; recombinant CYP2C9, luciferin-H conversion, luminescence; stronger effect = higher value; factor 1 = untreated enzyme, 0 = blocked; activation factor at 5 µM;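 active = activation factor of 2 or more for CYP2C9 at a 5 µM dose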
CYP2C19 inhib – human CYP2C19 inhibition; P33261; CYP2C19 Supersomes, luciferin-H EGE luminescence, 30 min; inhibition, % at 5 µM; hit rate 21% among 96,000; AID 778;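 active = CYP2C19 inhibition above a set limit at 5 µM in the primary screen, cut at about 50% in these data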
Target sequence (P33261 whole entry, looked up): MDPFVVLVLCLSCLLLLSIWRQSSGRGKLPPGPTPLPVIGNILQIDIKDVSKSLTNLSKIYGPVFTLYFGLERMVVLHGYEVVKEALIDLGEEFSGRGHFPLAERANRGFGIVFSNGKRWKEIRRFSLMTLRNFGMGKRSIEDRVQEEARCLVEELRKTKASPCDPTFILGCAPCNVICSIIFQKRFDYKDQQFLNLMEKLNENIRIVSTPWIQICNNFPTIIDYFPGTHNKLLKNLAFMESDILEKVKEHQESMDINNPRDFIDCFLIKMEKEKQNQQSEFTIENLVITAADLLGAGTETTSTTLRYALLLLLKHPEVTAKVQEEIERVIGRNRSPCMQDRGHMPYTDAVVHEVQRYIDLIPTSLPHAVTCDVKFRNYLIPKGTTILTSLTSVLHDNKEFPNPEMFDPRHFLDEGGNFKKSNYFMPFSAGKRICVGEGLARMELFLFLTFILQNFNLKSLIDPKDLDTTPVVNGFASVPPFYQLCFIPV
CYP2C19 activ – cytochrome P450 2C19 (human) activation; P33261; recombinant CYP2C19, luciferin-H EGE luminescence; stronger effect = higher value; 0 = fully inhibited enzyme, 1 = untreated enzyme; 96,000 tested, under 10 active; activation factor at 5 µM;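 active = activation factor of at least 2 at 5 µM in the primary screen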
Hits are given with their value; n = inactive. In the library only some 31% were active in any assay of this set; here they are far more common.

SMILES | PLAP act | CYP2C9 inh | CYP2C9 activ | CYP2C19 inhib | CYP2C19 activ
Nc1c(C(=O)NCCN2CCOCC2)c2nc3ccccc3nc2n1-c1cccc(F)c1 | 2 | n | n | n | n
COc1ccccc1OCCNC(=O)c1cccs1 | n | 52 | n | 92 | n
Cc1onc(-c2ccccc2Cl)c1C(=O)OCN1C(=O)c2ccccc2C1=O | n | n | n | 56 | n
Cc1csc(C(=O)O)c1-n1cccc1 | n | n | n | n | n
COc1ccc(NC(=O)C2CCN(C(=O)NCc3ccccc3)CC2)cc1 | n | n | n | n | n
Cc1ccnc(NS(=O)(=O)c2ccc(NC(=O)C3CCCO3)cc2)n1 (configuration not stated) | n | n | n | n | n
Cc1ccc(CN2CCN(c3ncccn3)CC2)o1 | n | n | n | 68.1 | n
CC1c2[nH]c3ccccc3c2CCN1S(C)(=O)=O (configuration not stated) | n | n | n | 97.7 | n
CCc1nc(SCC(=O)Nc2ccnc3ccccc23)n[nH]1 | n | n | n | n | n
CCOC(=O)CC(C#N)c1c[nH]c2ccccc12 (configuration not stated) | n | n | n | 70.2 | n
C=CCN1C(=O)C(Cc2ccc(OC)cc2)S/C1=N/N=C/c1ccco1 (configuration not stated) | n | n | n | 78.2 | n
CC1=CC(C)(C)N2C(=O)C3(SCC(=O)N3c3ccc(O)cc3)c3cc(C)cc1c32 (configuration not stated) | n | 97 | n | 87 | n
Cc1ccc2nsnc2c1S(=O)(=O)N1CCN(Cc2ccc3c(c2)OCO3)CC1 | n | 73 | n | 97 | n
c1ccc(-c2nnc(-c3ccco3)o2)cc1 | n | n | n | 50 | n
CSc1ccccc1NC(=O)c1cccs1 | n | n | n | n | n
CC12CCC(C(=O)Nc3ccc(SC(F)F)cc3)(CC1=O)C2(C)C (configuration not stated) | n | n | n | n | n
Cc1ccc(S(=O)(=O)N(C)c2ccc(C(=O)N3CCN(Cc4ccc5c(c4)OCO5)CC3)cc2)cc1 | 2 | 54 | n | 55 | n
Cc1ccccc1C(=O)NNC(=S)NC(=O)COc1ccccc1 | 2.4 | 89 | n | 55 | n
COc1nc(N)c(S(=O)(=O)c2ccc(C)cc2)cc1C#N | n | 53.1 | n | 53.0 | n
Cc1cnc(NC(=O)CSc2nnc(-c3cccs3)n2C)s1 | n | n | n | n | n
CCN(CC)S(=O)(=O)c1ccc(C(=O)OC2CCCCC2CN(C)C)cc1 (configuration not stated) | n | 50.0 | n | n | n
CCC(=O)N1CCc2cc(S(=O)(=O)NCCCN3CCN(Cc4ccccc4)CC3)ccc21 | 2 | n | n | n | n
O=C(NCCCN1CCc2ccccc2C1)Nc1ccc(Cl)cc1 | n | n | n | n | n
COc1cc(/C=N/NC(=O)c2cc(C34CC5CC(CC(C5)C3)C4)[nH]n2)ccc1O | n | n | n | n | n
COc1ccc(-n2nccc2-c2nn(-c3cccc(OC)c3)c(=O)n(C)c2=O)cc1 | n | 62 | n | 89 | n
SMILES | PLAP act | CYP2C9 inh | CYP2C9 activ | CYP2C19 inhib | CYP2C19 activ
CC(C)c1cc(C(N)=O)c(NC(=O)C2CCC2)s1 | n | 55 | n | 57 | n
O=C(c1cccc(F)c1)N1CCN(S(=O)(=O)c2ccc(C(F)(F)F)cc2)CC1 | n | n | n | n | n
O=C(CCCCn1c(=O)c2ccccc2n(Cc2ccc(Cl)cc2)c1=O)NCc1ccco1 | n | n | n | n | n
CCOC(=O)c1ccc(CNC(=O)CSc2nnnn2-c2ccc(Cl)cc2)o1 | n | n | n | n | n
CCN(CC)S(=O)(=O)c1cccc(C(=O)N2CCCCC2)c1 | n | n | n | n | n
Cc1ccc(-c2nn(-c3ccccc3)cc2C(=O)N2CCOCC2)cc1 | n | 71 | n | 54 | n
COc1ccc(/C(C)=C2\SC(=S)N(CCC(=O)O)C2=O)cc1 | n | n | n | n | n
CCOC(=O)C1C(=O)CC(C)(O)C(C(=O)OCC)C1c1cccc(OC)c1 (configuration not stated) | n | n | n | n | n
O=C(/C=C(\c1ccc(Cl)cc1)n1cncn1)c1ccc(Cl)cc1 | n | n | n | 90 | n
N#CCCN(CCC#N)C(=O)c1ccc2c(c1)OCO2 | n | n | n | n | n
COc1cccc(S(=O)(=O)Nc2ccc3sc(C)nc3c2)c1 | n | 95 | n | 100 | n
COc1ccc(OC)c(C2CC(=O)N3CN(c4ccc(C)c(Cl)c4)CSC3=C2C#N)c1 (configuration not stated) | n | 96 | n | 54 | n
COc1cc(-c2nc3n(n2)C(c2cccc(OC)c2OC)C2=C(CCCC2=O)N3)cc(OC)c1OC (configuration not stated) | n | n | n | n | n
Cc1csc(NC(=O)c2c(-c3c(Cl)cccc3Cl)noc2C)n1 | n | 89 | n | 83 | n
CCCCOC(=O)n1ccc(C(=O)Nc2ccccc2OC)n1 | n | n | 2.1 | n | n
CCOC(=O)C1CCN(S(=O)(=O)c2cccc(-c3cn4cc(Cl)ccc4n3)c2)CC1 | n | 67 | n | 76 | n
CCN(CC)S(=O)(=O)c1ccc(NC(=O)c2ccc(NS(C)(=O)=O)cc2)cc1 | n | n | n | n | n
CCN(C(=O)COc1ncnc2ccc(Br)cc12)C1CCS(=O)(=O)C1 (configuration not stated) | n | n | n | n | n
O=C(CCSCc1ccccc1F)N1CCN(c2ccccn2)CC1 | n | 77.4 | n | 50.3 | n
COc1cc(C(=O)Nc2ccccc2-c2nnn(CC(N)=O)n2)cc(OC)c1OC | n | 78 | n | n | n
O=C(Nc1cccc([N+](=O)[O-])c1)C12CC3CC(C1)CC(n1cnc([N+](=O)[O-])n1)(C3)C2 | n | n | n | n | n
COc1ccc(NS(=O)(=O)c2ccc(OC)c(N(C)S(=O)(=O)c3ccc(Cl)cc3)c2)cc1 | n | 61 | n | n | n
COC(=O)C1=C(C(=O)c2ccccc2)C(c2ccc(O)c(OC)c2)n2nnnc2N1 (configuration not stated) | n | n | n | n | n

High-throughput results (PubChem BioAssay)
